This passage reports inhibition results from PubChem BioAssay AID2216 (Broad Institute, 2009).

Hit rate of the full screen: of about 300,000 compounds, about 3,300 (1.1%) were called active. Another 6% or so got no clear call; they are omitted.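 The calls were made as follows: active = more than half of the replicate wells show a fall in the fluorescence ratio signal beyond about 16% (limit read from the data, passing the limit was not always enough); inconclusive = exactly half of the replicate wells pass the set limit; inactive = fewer than half of replicates pass the limit.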 The list comes from a sample in which actives are over-represented; it also holds similar structures and randomly drawn compounds.

The assay relates to Ran GTPase (GTP-bound) - importin-beta complex. The assay is described as follows: inhibitors of RanGTP-importin-beta interaction, primary screen, biochemical, FRET, CFP-Ran, YFP-importin-beta, homogeneous (AID 2216).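 Also: 0% = DMSO wells and 100% = Ran loaded with GDP instead of GTP.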 Conditions: cell-free CFP-Ran/YFP-importin-beta FRET ratio; active compounds read high; concentration not given here.
The inhibition is the drop in the measured response relative to a control, in per cent. As for `CCOC(=O)C(O)(c1ccc(NC(=O)c2ccco2)c(OC)c1)C(F)(F)F` (stereo not given), the inhibition is -1.67% (inactive). The figure for `C/C(=N/O)c1ccc2ccc3ccccc3c2c1` is 4.2% (inactive); for `COc1cc(Cn2c(N)c(C(=O)NCc3ccco3)c3nc4ccccc4nc32)cc(OC)c1OC` it is 54% (active); for `CC[C@H]1CC2CN3CCc4c([nH]c5ccccc45)C(C(=O)OC)(C2)C13` (stereo not given in full) it is -1.66% (inactive).

In the case of `COC(=O)C1=C(c2ccccc2)C[C@@H]2CC[C@H]1N2C(=O)NCc1ccco1`, the inhibition was 1.27% (inactive).
